Source: PubChem
The list is a sample of the results.
aSyn 5UTR act – Activators working through SNCA 5'UTR binding (MLPCN); AID 1814; activity score, % (tested at 7.5 µM), hits read low; hit rate 7.1% among 300,000; alpha-synuclein 5'UTR reporter, activators screen; in the data active means activity score below about -60%
Numbers without * were called inactive.

SMILES	aSyn 5UTR act
C/C(=N/NC(=O)c1ccoc1C)c1ccc(NC(=O)C2CCCC2)cc1	-120.9*
O=C(Nc1ccc(N2CCCC2)c(Cl)c1)c1cccnc1	-111.9*
O=C(CSc1cccc[n+]1[O-])c1cc2ccccc2o1	-101.1*
Cc1cc(C(=O)CSc2ccc(Cl)cc2)cc(C)c1OC(=S)N(C)C	-178.8*
CC(=O)Oc1ccc(C(=O)Nc2ccc(C3(C#N)CCCC3)cc2)cc1	-142.1*
Cc1[nH]nc(SCC(=O)N2CCCCC2)c1[N+](=O)[O-]	-91.5*
CC1=CC(c2ccccc2)=Nc2ccc(C)cc2N1	-150.6*
Cc1occc1C(=O)NNC(=O)c1ccccc1F	-81.6*
CCCCN(CCCC)C(=S)N/N=C/c1c(C)[nH]n(-c2ccccc2)c1=O	92.8
O=C(Nc1nccs1)C(=O)c1c[nH]c2ccccc12	-165.4*
O=C(N/N=C/c1ccccc1O)NC12CC3CC(CC(C3)C1)C2	-167.5*
O=c1cc(-c2cccc(F)c2)[nH]c2ccccc12	86.6
N/C(=N\OC(=O)c1ccco1)c1cccc([N+](=O)[O-])c1	-210.3*
O=C(NC(=S)Nc1ccccc1)c1ccc(Br)o1	-286.5*
Cc1ccc(C(=O)Nc2cc3c(cc2Cl)OCCCO3)cc1	-144.9*
Cn1ccsc1=NC(=O)c1ccc([N+](=O)[O-])o1	-160.8*
C=C(C)C1CC=C(C)/C(=N/NC(=O)c2ccoc2C)C1 (stereo not drawn)	-149.6*
Cc1oc2ccc(O)cc2c1C(=O)c1ccc(Br)cc1	-61.6*
Cc1cc(=O)oc2cc(OCC(=O)Nc3ccc(N4CCC(C)CC4)cc3)ccc12	-70.1*
c1ccc(CCn2cnc3ccccc32)cc1	-90.5*
Cc1cc(/C=C2\SC(=S)NC2=O)c(C)n1-c1ccccc1	-163.3*
C/C(=N\Nc1ccccn1)c1ccc(N2CCOCC2)cc1	-155.9*
Cc1ccnc(NC(=O)c2cccs2)c1	-117.8*
Cc1ccc(C(=O)c2cc3ccccc3o2)cc1[N+](=O)[O-]	-119.3*
Cc1cccc(C)c1NS(=O)(=O)c1ccc(-c2cnc(C3CC3)o2)cc1	102.7
SMILES	aSyn 5UTR act
CN1CCN(/C=N/c2sc3c(c2C#N)CCCCC3)CC1	-147.3*
CC(=O)NCCc1nc2cc(NC(=O)c3ccc(Cl)cc3)ccc2n1C	-97.6*
Cc1cc(NCc2ccccn2)nc2ccccc12	-86.8*
CCOc1ccc(-c2ccc(/C=C3/C(=N)N4C=CSC4=NC3=O)o2)c([N+](=O)[O-])c1	-72.0*
Cc1ccc(C(=O)Nc2nc(C)c(C)s2)o1	-114.2*
COc1ccccc1C(=O)Nc1nnc(-c2ccccc2)s1	-152.9*
CCn1cnc2cc(NCc3nc4ccccc4n3Cc3ccccc3)ccc21	-138.0*
c1ccc(-c2noc(-c3cccc4ccccc34)n2)cc1	-179.4*
CCCOC(=O)c1ccc(-c2ccc(C=O)o2)cc1	-96.8*
O=C(CSc1nc2ccccc2o1)Nc1nc(-c2ccccc2)cs1	-111.3*
C=CCSc1nc2ccccc2n1C(=O)/C=C/c1cc(OC)c(OC)c(OC)c1	-172.3*
O=C(O)c1ccccc1C(=O)Nc1ccccc1NC(=O)c1ccccc1C(=O)O	-126.0*
Cc1ccc(NC(=O)c2cnccn2)cc1	-81.8*
CC1CCN(C(C(=O)NC2CCCCC2)c2cc3c(cc2[N+](=O)[O-])OCO3)CC1 (stereo not drawn)	-101.9*
O=C(COc1ccc(/C=N/NC(=O)c2cc3ccccc3o2)cc1Br)Nc1ccccc1	116.3
CCn1c(=O)oc2cc(NC(=O)CCl)ccc21	-104.0*
CN(C)S(=O)(=O)c1cccc(NC(=O)COC(=O)c2cc3ccccc3oc2=O)c1	-105.1*
COc1c2c(cc3oc(=O)c4c5ccc(O)cc5oc4c13)OC(C)(C)CC2	-198.8*
CCNc1ccc(Br)cc(C(=O)/C=C/c2c(Cl)cccc2Cl)c1=O	-133.0*
COc1ccc(C(=O)Nc2ccccc2C(=O)Nc2cc(C)ccn2)cc1	-107.3*
C/C(=N/OC(=O)CC(C)C)c1cc(-c2ccc(Cl)cc2)no1	-145.7*
O=C(Nc1nnc(C(F)(F)F)s1)c1ccc(Br)s1	-75.5*
CCCSc1nsc(NC(=O)c2cccnc2OCC)n1	-72.1*
[2H]C(CCOS(N)(=O)=O)c1ccc(C(C)(C)C)cc1 (stereo not drawn)	80.0
Cn1cccc1/C=C1\SC(=O)N(c2ccccc2)C1=O	-115.3*
SMILES	aSyn 5UTR act
O=C(O)c1ccc(N/N=C/C(Br)=C/c2ccccc2)cc1	-242.4*
Cc1ccc(-n2c(C)c(C)c3c(NCCO)ncnc32)cc1	-106.6*
COc1ccc(Nc2ccnc(Nc3ccc(OC)cc3)n2)cc1	-119.8*
CCC1=C/C(=C/N(C)c2ccccc2)C(=O)S1	-62.3*
CCc1ccc(/C=N/N2CCN(c3ccccn3)CC2)cc1	-107.7*
CCOc1ccc(NC(=O)c2ccc3snnc3c2)cc1	-120.1*
COc1ccc(NC(=S)NCCCCCC(=O)C[N+](=O)[O-])cc1	-81.8*
O=C(/C=C/c1c(F)cccc1Cl)Nc1ncccn1	-228.3*
FC(F)(F)Oc1ccc(Nc2nc3ccccc3o2)cc1	-259.5*
CC(=O)c1ccc(-c2ccc(C(=O)N3CCCc4ccccc43)o2)cc1	-66.3*
CC1CC(c2ccccc2)=Nc2ccccc2N1 (stereo not drawn)	-100.5*
Cc1ccccc1-c1nc(-c2ccc(NC(=O)c3cccs3)cc2)no1	-187.0*
COc1ccc(C2C=C(c3ccccc3)Nc3nnnn32)cc1 (stereo not drawn)	-167.9*
